# PubChem BioAssay (NCATS)
# Several values for one entry are separate records, joined by “and”; a condition that tells them apart may be missing. Equal entries are not always repeated. Results filed as inconclusive are left out. A call without a number means that no potency is given here. The source holds several records for some structures; these can differ, active in one and inactive in another. Unmarked numbers belong to inactive results. Activity calls are given as the source filed them. Unless noted, the call rests on the fitted dose curve; in most records, active means well fitted curve in the direction sought with a large enough effect; inconclusive means small, poorly fitted or top-dose-only effect, or another doubt; inactive means no such curve, though single readings can be large; an effect the other way counts as inactive or inconclusive.
# Legend:
# [1] = target: Cytochrome P450 2C9 (Homo sapiens) (UniProt P11712); assay: Cytochrome P450 family 2 subfamily C member 9 (CYP2C9) small molecule antagonists: luciferase biochemical (cell-free) qHTS assay (AID 1645842; active means well fitted curve in the direction sought with a large enough effect in the repeat runs; an effect the other way counts as inactive or inconclusive; further: nearly all actives have a fitted effect of over 55% in size; further: potency means the concentration at half of the fitted maximal effect); conditions: P450-Glo CYP2C9 enzyme assay, luciferin luminescence; series mostly up to 57.4 µM
# Cytochrome P450 2C9 (Homo sapiens), sequence (P11712 whole entry, looked up): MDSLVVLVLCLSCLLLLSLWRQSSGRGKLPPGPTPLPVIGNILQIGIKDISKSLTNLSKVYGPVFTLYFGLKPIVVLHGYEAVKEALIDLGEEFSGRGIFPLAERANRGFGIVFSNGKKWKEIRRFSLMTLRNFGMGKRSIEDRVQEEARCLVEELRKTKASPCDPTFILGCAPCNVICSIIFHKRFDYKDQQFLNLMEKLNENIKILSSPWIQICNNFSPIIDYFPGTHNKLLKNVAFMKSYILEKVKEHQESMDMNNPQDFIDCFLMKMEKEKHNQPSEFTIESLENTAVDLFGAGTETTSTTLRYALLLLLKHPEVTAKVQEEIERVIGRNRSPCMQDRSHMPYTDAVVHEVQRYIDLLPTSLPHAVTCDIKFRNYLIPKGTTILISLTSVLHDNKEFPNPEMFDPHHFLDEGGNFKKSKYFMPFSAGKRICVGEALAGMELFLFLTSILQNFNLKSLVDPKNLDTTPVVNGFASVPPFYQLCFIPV
# How it was run: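 P450-Glo CYP2C9 system: proluciferin substrate with enzyme in mix containing 0.4% BSA, 10 min at room temperature, then NADPH regeneration solution added and incubated 1 h at 37C. Detection reagent stopped reaction; luminescence read after 20 min as RLU.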
# [2] = Primary qHTS for inhibitors of nuclear receptor binding SET domain protein 2 (NSD2) in an isogenic RCH-ACV NSD2 p.E1099K mutant (9B) (AID 1645876); conditions: RCH-ACV NSD2 E1099K (9B) viability, CellTiter-Glo, 72 h; series mostly up to 44.9 µM; further: nearly all actives have a fitted effect of over 70% in size; further: potency means the concentration at half of the fitted maximal effect
# [3] = target: Glutathione peroxidase 1 (Homo sapiens) (UniProt P07203); assay: Primary qHTS Assay for Inhibitors of Recombinant Selenoprotein Glutathione Peroxidase 1 (GPX1) (AID 1845191); conditions: recombinant GPX1, GR-coupled NADPH fluorescence, 15 min; series mostly up to 48.8 µM; further: nearly all actives have a fitted effect of over 65% in size
# Glutathione peroxidase 1 (Homo sapiens), sequence (P07203 whole entry, looked up): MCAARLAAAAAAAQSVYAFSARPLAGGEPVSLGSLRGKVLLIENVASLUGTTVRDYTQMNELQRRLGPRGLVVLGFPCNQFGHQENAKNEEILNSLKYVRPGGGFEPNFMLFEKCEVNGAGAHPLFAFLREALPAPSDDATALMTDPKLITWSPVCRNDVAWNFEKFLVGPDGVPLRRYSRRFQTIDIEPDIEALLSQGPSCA
# How it was run: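 NADPH consumption tracked by fluorescence at 340/450 nm between t=0 and t=15 min, room temperature. Final mix: 10 nM GPX1, 100 nM glutathione reductase, 1 mM GSH, 0.5 mM NADPH, 0.5 mM cumene hydroperoxide, 0.01% BSA; 30 min compound–enzyme preincubation.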
# [4] = Primary qHTS for inhibitors of nuclear receptor binding SET domain protein 2 (NSD2) in an RCH-ACV wild type WT cells (2C) (AID 1645877); conditions: RCH-ACV (leukaemia line) NSD2 WT (2C) viability, CellTiter-Glo, 72 h; series mostly up to 44.9 µM; further: nearly all actives have a fitted effect of over 70% in size; further: potency means the concentration at half of the fitted maximal effect
# [5] = NCATS anti-infectives library activity on the primary C. elegans qHTS viability assay (AID 1745855; calls by dose curve); conditions: C. elegans worm area imaging, day 7; at 41.8 µM (top of the series) unless noted
# How it was run: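 Titration-based screen in worms: eggs hatched overnight in M9, L1 larvae fed TOP10 capsules in S medium with compound, incubated 21 °C for 7 days; fluorescent objects gated by size and intensity at days 0, 3 and 7.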
# [6] = target: Papain (Carica papaya) (UniProt P00784); assay: Primary qHTS assay for inhibitors of the protease papain (AID 1645873); conditions: papain Z-FR-AMC cleavage, AMC fluorescence; series mostly up to 49.8 µM;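 further: papain turnover of Z-FR-AMC read as the AMC fluorescence gain over 10 min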
# Papain (Carica papaya), sequence (P00784 whole entry, looked up): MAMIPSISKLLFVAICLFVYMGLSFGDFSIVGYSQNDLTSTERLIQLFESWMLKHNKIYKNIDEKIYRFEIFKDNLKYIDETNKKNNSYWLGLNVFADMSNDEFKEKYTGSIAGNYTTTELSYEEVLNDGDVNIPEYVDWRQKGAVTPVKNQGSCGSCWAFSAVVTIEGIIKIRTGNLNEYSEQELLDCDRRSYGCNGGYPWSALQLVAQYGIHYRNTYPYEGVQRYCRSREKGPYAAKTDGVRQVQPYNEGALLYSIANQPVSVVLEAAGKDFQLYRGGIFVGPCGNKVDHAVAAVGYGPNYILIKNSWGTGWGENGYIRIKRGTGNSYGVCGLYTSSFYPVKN
# [7] = target: Metallo-beta-lactamase type 2 (Klebsiella pneumoniae) (UniProt C7C422); assay: qHTS to identify inhibitors of the New Delhi Metallo-beta-lactamase (NDM): assay validation screen against the NCATS LOPAC Collection (AID 1794843); conditions: NDM-1 enzyme, nitrocefin hydrolysis, absorbance 485 nm; series mostly up to 38.4 µM;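 further: nitrocefin turnover by NDM-1 measured as 485 nm absorbance at plateau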
# Metallo-beta-lactamase type 2 (Klebsiella pneumoniae), sequence (C7C422 whole entry, looked up): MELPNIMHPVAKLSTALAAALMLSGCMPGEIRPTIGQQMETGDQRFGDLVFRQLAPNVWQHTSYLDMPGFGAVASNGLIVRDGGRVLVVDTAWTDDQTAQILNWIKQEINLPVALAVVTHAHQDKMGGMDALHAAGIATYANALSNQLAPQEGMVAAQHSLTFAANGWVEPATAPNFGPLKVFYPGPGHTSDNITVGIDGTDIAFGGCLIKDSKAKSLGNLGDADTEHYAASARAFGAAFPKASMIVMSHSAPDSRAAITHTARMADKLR
# How it was run: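 NDM-1 at 2 nM final in 50 mM HEPES pH 7.0 with 1 uM ZnSO4 and 0.01% Tween20 was preincubated with library compounds in DMSO. Nitrocefin (50 uM stock) was then added, and absorbance at 485 nm was read at the kinetic plateau.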
# [8] = target: Rap guanine nucleotide exchange factor 3 (Homo sapiens) (UniProt O95398); assay: Confirmatory qHTS for antagonist of cAMP-regulated guanine nucleotide exchange factor 3 (EPAC1) (AID 1645880); conditions: EPAC1 Rap1B-BODIPY-GDP exchange, fluorescence; series mostly up to 115 µM; further: potency means the concentration at half of the fitted maximal effect; nearly all actives have a fitted effect of over 55% in size
# Rap guanine nucleotide exchange factor 3 (Homo sapiens), sequence (O95398 whole entry, looked up): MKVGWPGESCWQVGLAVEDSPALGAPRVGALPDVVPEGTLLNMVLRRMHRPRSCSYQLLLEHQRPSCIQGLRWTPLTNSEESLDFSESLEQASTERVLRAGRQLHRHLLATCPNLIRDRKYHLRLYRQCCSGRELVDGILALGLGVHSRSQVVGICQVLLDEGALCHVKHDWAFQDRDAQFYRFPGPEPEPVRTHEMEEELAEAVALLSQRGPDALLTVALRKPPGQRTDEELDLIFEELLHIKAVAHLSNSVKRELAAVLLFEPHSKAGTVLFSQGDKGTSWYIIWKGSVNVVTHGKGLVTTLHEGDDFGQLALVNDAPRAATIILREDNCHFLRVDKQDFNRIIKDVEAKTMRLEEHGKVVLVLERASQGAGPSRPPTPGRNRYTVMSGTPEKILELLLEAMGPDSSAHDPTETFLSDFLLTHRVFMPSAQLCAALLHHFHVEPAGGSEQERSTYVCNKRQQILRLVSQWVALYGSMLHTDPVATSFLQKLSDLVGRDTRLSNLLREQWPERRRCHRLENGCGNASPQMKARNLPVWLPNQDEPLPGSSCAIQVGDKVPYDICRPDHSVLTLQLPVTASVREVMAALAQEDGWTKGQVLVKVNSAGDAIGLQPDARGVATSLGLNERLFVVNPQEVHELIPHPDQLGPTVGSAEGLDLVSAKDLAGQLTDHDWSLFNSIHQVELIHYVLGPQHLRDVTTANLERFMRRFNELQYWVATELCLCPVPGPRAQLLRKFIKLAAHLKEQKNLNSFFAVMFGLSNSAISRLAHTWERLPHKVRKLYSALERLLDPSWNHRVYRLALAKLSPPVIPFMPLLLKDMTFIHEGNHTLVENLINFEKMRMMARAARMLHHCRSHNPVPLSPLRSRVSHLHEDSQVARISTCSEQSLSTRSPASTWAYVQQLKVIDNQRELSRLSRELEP
# How it was run: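 Released BODIPY-GDP fluoresces less than Rap1-bound BODIPY-GDP; the signal is followed at 480/540 nm at 5-min intervals over 30 min, after 5 min at room temperature. Reactions contain 100 nM EPAC1, 250 nM RAP1B-BODIPY-GDP and 50 uM GDP; results are normalized to ATA and DMSO.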
# [9] = target: Rap guanine nucleotide exchange factor 3 (Homo sapiens) (UniProt O95398); assay: Confirmatory qHTS for agonist of cAMP-regulated guanine nucleotide exchange factor 3 (EPAC1) (AID 1645881); conditions: EPAC1 Rap1B BODIPY-GDP exchange fluorescence, 100% = cAMP control response; series mostly up to 154 µM;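 further: EPAC1 catalysed release of BODIPY-GDP from Rap1B seen as fluorescence loss; nearly all actives have a fitted effect of over 75% in size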
# [10] = target: Rap guanine nucleotide exchange factor 4 (Homo sapiens) (UniProt Q8WZA2); assay: Confirmatory qHTS for agonist of cAMP-regulated guanine nucleotide exchange factor 4 (EPAC2) (AID 1645884); conditions: EPAC2 GEF activity, Rap1B-BODIPY-GDP fluorescence, percent relative to cAMP agonist control; series mostly up to 154 µM;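 further: nucleotide exchange releases bodipy-GDP from Rap1 and this lowers its fluorescence; nearly all actives have a fitted effect of over 65% in size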
# Rap guanine nucleotide exchange factor 4 (Homo sapiens), sequence (Q8WZA2 whole entry, looked up): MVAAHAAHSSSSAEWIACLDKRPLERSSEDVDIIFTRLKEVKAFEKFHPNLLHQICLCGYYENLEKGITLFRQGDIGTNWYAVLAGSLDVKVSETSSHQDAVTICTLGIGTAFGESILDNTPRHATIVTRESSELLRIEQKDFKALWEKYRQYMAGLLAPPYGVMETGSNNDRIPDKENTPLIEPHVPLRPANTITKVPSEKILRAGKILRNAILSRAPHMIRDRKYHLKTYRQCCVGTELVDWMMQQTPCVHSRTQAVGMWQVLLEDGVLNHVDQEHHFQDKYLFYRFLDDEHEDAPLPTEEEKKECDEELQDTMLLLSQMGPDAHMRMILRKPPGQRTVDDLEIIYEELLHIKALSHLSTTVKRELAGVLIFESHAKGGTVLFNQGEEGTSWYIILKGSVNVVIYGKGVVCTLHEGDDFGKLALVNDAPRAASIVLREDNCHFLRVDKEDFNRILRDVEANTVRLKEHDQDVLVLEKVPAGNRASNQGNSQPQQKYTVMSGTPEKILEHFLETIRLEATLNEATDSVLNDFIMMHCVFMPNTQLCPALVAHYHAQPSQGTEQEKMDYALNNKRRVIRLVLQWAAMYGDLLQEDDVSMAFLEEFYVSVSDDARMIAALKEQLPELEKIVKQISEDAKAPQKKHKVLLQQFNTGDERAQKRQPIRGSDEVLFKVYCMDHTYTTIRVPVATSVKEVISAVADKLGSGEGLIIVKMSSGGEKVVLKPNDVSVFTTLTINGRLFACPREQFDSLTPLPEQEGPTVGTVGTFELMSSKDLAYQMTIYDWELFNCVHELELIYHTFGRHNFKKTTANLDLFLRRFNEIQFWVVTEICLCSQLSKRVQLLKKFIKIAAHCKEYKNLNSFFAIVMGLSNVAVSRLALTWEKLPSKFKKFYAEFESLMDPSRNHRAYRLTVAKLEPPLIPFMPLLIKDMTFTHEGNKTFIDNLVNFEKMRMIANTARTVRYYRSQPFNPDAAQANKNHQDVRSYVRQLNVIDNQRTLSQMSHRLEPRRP
# [11] = target: Rap guanine nucleotide exchange factor 4 (Homo sapiens) (UniProt Q8WZA2); assay: Confirmatory qHTS for antagonist of cAMP-regulated guanine nucleotide exchange factor 4 (EPAC2) (AID 1645885); conditions: EPAC2 Rap1B-BODIPY-GDP exchange fluorescence, biochemical; series mostly up to 114 µM; further: nearly all actives have a fitted effect of over 25% in size; further: potency means the concentration at half of the fitted maximal effect
# [12] = target: Rap guanine nucleotide exchange factor 3 (Homo sapiens) (UniProt O95398); assay: Counterscreen qHTS for antagonist of cAMP-regulated guanine nucleotide exchange factor 3 (EPAC1) (AID 1645888); conditions: Rap1B-BODIPY-GDP nucleotide exchange, fluorescence; series mostly up to 30.8 µM
# How it was run: (§1)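 Rap1B-BODIPY-GDP 250 nM + GDP 50 uM; cpds 7-pt, final 9.74 nM–152 uM (activator mode) or from 7.32 nM upwards (inhibitor mode); RT; FI 480/540 nm at 5 and 30 min, then ± cAMP, reread.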
# [13] = target: Rap guanine nucleotide exchange factor 3 (Homo sapiens) (UniProt O95398); assay: Counterscreen qHTS for agonist of cAMP-regulated guanine nucleotide exchange factor 3 (EPAC1) (AID 1645889); conditions: EPAC1 Rap1B-BODIPY-GDP exchange, fluorescence; series mostly up to 30.8 µM; further: nearly all actives have a fitted effect of over 40% in size
# How it was run: as §1
smiles,measurement,setting,value
CN(C)CCC[C@@]1(c2ccc(F)cc2)OCc2cc(C#N)ccc21,Potency,[1],inactive
same,Potency,[2],inactive
same,Potency,[3],inactive
O=C(NCCc1c[nH]c2ccccc12)c1cccnc1,Potency,[2],inactive
same,Potency,[4],inactive
NC(=O)n1c(O)c(C(=O)c2cccs2)c2cc(Cl)ccc21,Potency,[2],inactive
same,Potency,[4],inactive
OC[C@H]1O[C@@H](Oc2ccc(O)cc2)[C@H](O)[C@@H](O)[C@@H]1O,Potency,[1],inactive
same,outcome,[5],inactive [at 83.3 µM]
same,Potency,[3],inactive
C#C[C@]1(O)CC[C@H]2[C@@H]3[C@H](C)CC4=C(CCC(=O)C4)[C@H]3CC[C@@]21C,Potency,[2],23.7 µM (active)
same,Potency,[4],21.1 µM (active)
Cc1ccccc1OCC(O)CO (configuration not stated),Potency,[2],inactive
same,Potency,[4],inactive
same,Potency,[3],inactive
CN1CCC(OC(c2ccccc2)c2ccccc2)CC1,Potency,[2],inactive
same,Potency,[3],inactive
CN(C)CCN1C(=O)c2ccccc2N(C)c2ccccc21,Potency,[1],inactive
same,Potency,[2],inactive
same,Potency,[3],inactive
CCCCC(CC)COC(=O)/C=C/c1ccc(OC)cc1 (configuration not stated),Potency,[1],9.77 µM (active)
same,Potency,[2],inactive
same,Potency,[4],inactive
same,Potency,[3],inactive
O=C(O)CCC(=O)Nc1ccc(S(=O)(=O)Nc2nccs2)cc1,Potency,[2],inactive
same,Potency,[4],inactive
same,Potency,[3],inactive
NC(N)=NCc1cccc(I)c1,outcome,[6],inactive
same,outcome,[7],inactive
O=[N+]([O-])c1cccc(S(=O)(=O)NCCNS(=O)(=O)c2cccc([N+](=O)[O-])c2)c1,Potency,[2],inactive
same,Potency,[4],inactive
CCc1oc2ccccc2c1C(=O)c1cc(Br)c(O)c(Br)c1,Potency,[8],39.5 µM (active) and 39.8 µM (active)
same,outcome,[9],inactive
same,outcome,[10],inactive
same,Potency,[11],27.8 µM (active)
same,"activity change, negative = inhibition",[11],-17.2% [at 12.7 µM]
same,outcome,[12],inactive
same,outcome,[13],inactive
NC(=O)c1ccccc1O,Potency,[1],inactive
same,Potency,[3],inactive
COc1ccc(C(=O)c2ccccc2O)c(O)c1,Potency,[2],inactive
same,Potency,[4],inactive
same,outcome,[9],inactive
same,outcome,[10],inactive
same,Potency,[11],44.1 µM (active)
CN1CCC[C@@H]1CCO[C@](C)(c1ccccc1)c1ccc(Cl)cc1,Potency,[2],21.1 µM (active)
same,Potency,[4],13.3 µM (active)
